Compounds with a hit are over-represented: about 21% of the library has one in this group of screens.
Cycloheximide cs – counter-screen for Shiga toxin inhibitors: cycloheximide protein synthesis inhibition | cell reporter, cycloheximide protein synthesis inhibition counterscreen | max response, % | actives 12% (n = 300,000) | AID 2314; in the data active = max response mostly above about 13%, no sharp cut-off; inactive = mostly below about 14%; note: read at 38.3 µM for the half of the compounds with a filed dose; 0% is about no effect
Pf growth 48h – P. falciparum growth inhibition at 48 hours (one generation). P. falciparum luciferase growth in erythrocytes, 48 h. Potency, µM (titrated, usually from 28.7 µM), without a hit: top-dose activity change, negative = inhibition, hits mostly inhibitors. actives 5.9% (n = 310,000). AID 504832; note: potency is the fitted concentration of half-maximal effect; % is set by controls: 0 for no effect and ±100 for the full control effect
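Compounds are pin-transferred into medium, infected erythrocytes (2% hematocrit, 0.1% parasitemia final) are added, and plates sit one parasite generation at 37 C in 5% CO2. Detection reagent is then added and luminescence measured.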
Shiga toxin inh – inhibitors of Shiga toxin in Vero cells. Vero cells, Shiga toxin protein synthesis inhibition reporter. actives 9.2% (n = 290,000). inhibition, % at 38.7 µM; in the data active = inhibition mostly above about 28%, no sharp cut-off; inactive = mostly below about 43%; note: 0% is about no effect
Pf growth 96h – inhibits malaria parasite growth, 96 h; actives 6.9% (n = 320,000); Potency, µM (series often up to 28.7 µM), for the others: at the top dose activity change, negative = inhibition, usual class: inhibitors; P. falciparum luciferase reporter growth, 96 h; AID 504834; note: potency is the fitted concentration of half-maximal effect; % is set by controls: 0 for no effect and ±100 for the full control effect
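Luminescence readout: decreased luciferase signal marks inhibited growth of reporter-expressing P. falciparum in infected red cells (2% hematocrit, 0.05% parasitemia final), exposed to compound two generations (96 h, 37 C, 5% CO2).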
* marks the source's active call; other numbers are inactive results; i = inactive; ? = inconclusive; / = no result shown; [ ] = dose if it differs, or a comment. Unless noted, calls come from the whole dose curve; as a rule, active = well fitted inhibition curve with a large enough effect; inconclusive = small, poorly fitted or top-dose-only effect, or another doubt; inactive = no such curve, though single readings can be large or run the other way.

SMILES	Cycloheximide cs	Pf growth 48h	Shiga toxin inh	Pf growth 96h
OC(CNC1CCCC1)COc1ccccc1Br (stereo unspecified)	-1.3	-102.1%	10.6	-96.7%
O=C(CN1C(=O)C2C3CC(C(Br)C3Br)C2C1=O)N1CCN(Cc2ccccc2)CC1 (stereo unspecified)	30.6	?	-1.7	-19.8%
COC(=O)c1[nH]c2cc(OC)c(OC)cc2c1/C=N/Nc1ccccc1	11.5	0.0%	29.1	?
CCOC(=O)c1oc2ccc(S(=O)(=O)n3nc(-c4cc(OC)c(OC)c(OC)c4)cc3N)cc2c1C	7.6	13.1µM*	-16.8	-8.7%
CCN(CC(=O)Nc1c(F)cccc1F)C(=O)C1CC(=O)N(CCc2ccccc2)C1 (stereo unspecified)	/	-3.8%	/	4.3%
OCCNc1cnc2ccccc2n1	19.3*	50.7%	51.0*	39.6%
Cc1cc(NC(=O)NN2CCOCC2)nn1-c1c(Cl)cccc1Cl	-2.0	6.7%	-8.4	-1.3%
CCN1C(=O)C(CC(=O)N2CCN(C(c3ccccc3)c3ccccc3)CC2)N(CC)C1=O (stereo unspecified)	0.4	11.7µM*	-9.0	?
O=C(Cc1ccccc1)Nc1ccc(N2CCOCC2)cc1	28.1*	27.5%	45.7*	?
CN(C)S(=O)(=O)c1ccc(NC(=O)CNc2cc(S(=O)(=O)N3CCCC3)ccc2OCC(F)(F)F)cc1	-0.8	?	-10.2	13.1µM*
C/C=C(\C)C(=O)Nc1cccc(C2=NOC3(C2)C[C@@H](C(N)=O)N(C(=O)c2ccccc2C(=O)c2ccccc2)C3)c1 (stereo partly specified)	5.7	?	0.3	?
Cn1c(=O)n(-c2ccc(Cl)cc2)c(=O)c2c3c(sc21)COC(C)(C)C3	-3.3	?	-13.9	?
C[n+]1ccccc1/C=C1\Sc2ccccc2N1CCO	-3.0	?	-6.3	2.08µM*
c1ccc2[nH]c(SCCN3CCOCC3)nc2c1	19.5*	/	25.2	72.3%
O=S(=O)(c1cccs1)N1CN(Cc2ccc(Cl)cc2)c2nc3ccccc3nc21	14.6*	?	10.1	?
NS(=O)(=O)c1ccc(-c2ccc(/C=C3\C(=O)Nc4ccccc43)o2)cc1	-2.9	38.5%	0.7	-7.3%
CCc1cc(C(=O)Cc2nc3ccccc3[nH]2)c(O)cc1O	39.6*	57.3%	142.6*	-4.3%
O=C(c1cn(-c2ccccc2)nc1-c1ccc(Cl)cc1)N1CCOCC1	-7.1	4.5%	-11.8	5.5%
CC(C)NC(=O)CSc1nc(-c2ccccc2)cs1	25.9*	186.1%	88.7*	66.7%
CCN(CC)S(=O)(=O)c1ccc(NC(=O)c2cc(C(=O)OC)cc([N+](=O)[O-])c2)cc1	-2.4	?	-18.2	-19.7%
COc1ccc(C(C(=O)NCc2ccccc2)N(C(=O)c2snc(C(N)=O)c2N)c2ccccc2OC)cc1OC (stereo unspecified)	0.4	10.4µM*	-12.0	-14.7%
COCCNc1nc(-c2cc(C)c(C)cc2C)cs1	20.3*	?	72.6*	?
O=C(NCc1cccnc1)c1cnc2n(c1=O)CCS2	3.3	-2.1%	9.8	/
Cc1cccc2c(C(=O)O)cc(-c3cccnc3)nc12	-1.1	-5.6%	-11.6	-20.6%
O=C(/C=C/c1ccccc1Cl)c1ccc(O)cc1	29.0*	52.2%	53.6*	?
SMILES	Cycloheximide cs	Pf growth 48h	Shiga toxin inh	Pf growth 96h
CCCCNc1c(-c2cccc(-c3ccc(OC)cc3)c2)nc2ccc(C)cn12	/	3.29µM*	/	3.7µM*
COc1ccc(-c2[nH]c(-c3ccccc3)nc2SCC(=O)NCc2ccco2)cc1OC	-7.6	/	-22.9	1.04µM*
COCCN(C(=O)CSc1nnc(-c2cccc(F)c2)n1N)c1c(N)n(CC(C)C)c(=O)[nH]c1=O	1.9	-11.9%	-7.5	6.1%
O=C(Cc1ccccc1)Nc1nnc(-c2ccco2)s1	33.8*	34.6%	135.5*	?
COc1ccc(-n2c(SC(C)C(=O)Nc3ccc(NC(C)=O)cc3)nc3ccccc3c2=O)cc1OC (stereo unspecified)	0.9	?	-6.8	?
Cc1c(C(=O)Nc2ccc(F)cc2)oc2ccc(S(=O)(=O)N3CC(C)CC(C)C3)cc12 (stereo unspecified)	-1.4	10.4µM*	-12.9	/
Cn1nc([N+](=O)[O-])nc1Oc1ccccc1N	-4.9	/	-13.2	-17.4%
N=c1c2c(-c3ccccc3)c(-c3ccccc3)n(Cc3ccco3)c2ncn1Cc1ccco1	-4.2	3.7µM*	-22.8	?
Cc1c(C)n(C)c2ccc(C(=O)N3CCN(c4ccccc4)CC3)cc12	-3.6	10.3%	10.8	?
CC(=O)Nc1cccc(NC(=O)c2cc3ccccc3o2)c1	33.0*	/	48.9	188.0%
COc1cccc(/C=C2\SC(=S)N(CCCC(=O)N3CCCC3)C2=O)c1	3.2	13.1µM*	2.4	4.15µM*
CCn1c(CNC(=O)c2ccco2)nnc1SCC(=O)Nc1cc(F)ccc1C	-4.8	11.7%	-8.0	29.2%
O=c1oc2cc(O)ccc2c2ccccc12	-1.6	/	-15.7	2.7%
O=S(=O)(Nc1ccncc1)c1ccc(Cl)c(Cl)c1	17.6*	0.8%	/	21.9%
Cc1ccc(NC(=O)c2oc3ccc(S(=O)(=O)N4CCOCC4)cc3c2C)c(C)c1	-4.0	?	-2.8	-4.5%
CCCCn1cnc2c(c(-c3ccccc3)c(-c3ccccc3)n2Cc2ccco2)c1=N	-3.2	4.15µM*	-27.7	2.33µM*
CCCC(C)NC(=O)c1ccc(OCc2ccc(Cl)cc2)c(OC)c1 (stereo unspecified)	10.5	-21.8%	17.5	?
COC(=O)c1ccc(/C=N\N2CCN(Cc3ccc(C)cc3)CC2)cc1	-5.9	-0.5%	-11.6	14.7%
Cc1ccc(OCc2nc(C#N)c(NCc3ccc4c(c3)OCO4)o2)cc1	11.3	-14.7%	-14.5	11.7%
CCc1ccc(-c2cn3c(n2)SCC3)cc1	47.4*	252.9%	67.7*	36.7%
Cc1ccccc1OCC(=O)N/N=C/c1ccccn1	11.4	-13.4%	35.1*	14.1%
Cc1ccc2cccc(S(=O)(=O)N3CCCc4ccccc43)c2n1	-2.2	-23.8%	-9.0	0.1%
C[N+](C)(C)Cc1ccccc1	-1.3	?	-9.4	1.04µM*
Cc1cccc(N(CC(=O)NCc2ccc(F)cc2)C(=O)c2ccco2)c1	-5.5	7.7%	-8.9	25.1%
Cc1nn(C)c(C)c1S(=O)(=O)N1CCC(C(=O)NC2CCCCC2)CC1	-4.2	5.1%	8.6	9.28µM*
O=C(CSc1ncn[nH]1)Nc1nnc(-c2ccccc2)s1	66.8*	/	91.3*	17.3%
